Results as given in PubChem BioAssay.
Activity calls are given as the source filed them. Unless noted, how the calls were made is not given here.

Legend:
[1] = HepG2 liver cancer cell viability effects, profiling panel, resazurin fluorescence, 24 h, PK04 Diversity Set (AID 1172); details: higher = more signal; further: test concentration not given here
[2] = basal S. cerevisiae growth modulation, no modifier, primary screen, OD600, strain BY4716, 24 h, basal condition (AID 1173); details: OD600, 24 h, higher = more signal, called active from +8 up or from −8 down
[3] = MM1S myeloma cell viability, profiling panel, resazurin fluorescence, basal, 24 h, PK04 Diversity Set (AID 1174); details: higher = more signal, called active from +8 up or from −8 down;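 further: MM1S multiple myeloma cell line; test concentration not given here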
[4] = molecular target: Dihydroorotate dehydrogenase (quinone), mitochondrial (Plasmodium falciparum (isolate 3D7)) (UniProt Q08210); assay: PfDHODH enzyme inhibitors, primary screen, biochemical, C-terminal His tag, absorbance 600 nm (AID 1175); details: DCIP absorbance 600 nm, higher = more signal, called active from +8 up or from −8 down;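 further: recombinant parasite enzyme with a five histidine tag at its C terminus; test concentration not given here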
Dihydroorotate dehydrogenase (quinone), mitochondrial (Plasmodium falciparum (isolate 3D7)), sequence (Q08210 whole entry, looked up): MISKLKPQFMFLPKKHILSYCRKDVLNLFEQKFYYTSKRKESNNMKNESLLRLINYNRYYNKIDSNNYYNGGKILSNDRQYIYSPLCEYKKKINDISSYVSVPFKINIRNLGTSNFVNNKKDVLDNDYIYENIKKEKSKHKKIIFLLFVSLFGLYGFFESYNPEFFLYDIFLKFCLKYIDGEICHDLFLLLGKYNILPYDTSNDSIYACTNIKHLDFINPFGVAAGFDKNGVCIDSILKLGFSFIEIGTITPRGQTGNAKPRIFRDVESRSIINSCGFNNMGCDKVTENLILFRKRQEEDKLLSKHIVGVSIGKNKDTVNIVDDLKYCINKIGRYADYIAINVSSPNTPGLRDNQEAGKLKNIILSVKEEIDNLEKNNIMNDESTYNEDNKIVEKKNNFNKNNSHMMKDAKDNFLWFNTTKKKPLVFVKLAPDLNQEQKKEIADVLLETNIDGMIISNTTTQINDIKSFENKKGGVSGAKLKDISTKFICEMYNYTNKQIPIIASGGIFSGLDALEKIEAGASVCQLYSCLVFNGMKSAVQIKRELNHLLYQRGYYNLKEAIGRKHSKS

[5] = P. aeruginosa biofilm formation inhibitors, primary screen, strain PAO1, LB-PBS medium, absorbance 600 nm (AID 1176); further: test concentration not given here; details: P. aeruginosa PAO1 growth/biofilm, A600, 12 h; higher = more signal
[6] = S. cerevisiae RM11-1a growth modifiers, primary screen, strain RM11-1a, OD600, basal, 24 h (AID 1177); details: OD600, 24 h, higher = more signal, called active from +8 up or from −8 down;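 further: cultures grown under basal conditions with no added stressor; test concentration not given here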
[7] = E. coli acrAB mutant growth effects, primary screen, E. coli filamentation inducers, strain DRC39, OD650, 24 h (AID 1178); details: higher = more signal, called active from +8 up or from −8 down;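 further: growth measured as culture turbidity by optical density at 650 nm; test concentration not given here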
[8] = E. coli acrAB mutant growth effects, primary screen, E. coli filamentation inducers, strain DRC39, OD650, 48 h (AID 1179);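 further: screen aims at cell division blockers that make cells filament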; details: E. coli DRC39 delta-acrAB growth, higher = more signal, called active from +8 up or from −8 down
[9] = RPMI8226 myeloma cell viability, profiling panel, resazurin fluorescence, basal, 24 h, PK04 Diversity Set (AID 1180); details: higher = more signal;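 further: RPMI8826 multiple myeloma cell line at 5000 cells per well; test concentration not given here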
[10] = molecular target: E3 ubiquitin-protein ligase XIAP (Homo sapiens) (UniProt P98170); assay: XIAP binders, primary screen, biophysical, small-molecule microarray, fluorescence 635 nm (AID 1181); details: small-molecule microarray binding, higher = more signal;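 further: score merges 667 nm emission and signal to noise over triplicate slides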
E3 ubiquitin-protein ligase XIAP (Homo sapiens), sequence (P98170 whole entry, looked up): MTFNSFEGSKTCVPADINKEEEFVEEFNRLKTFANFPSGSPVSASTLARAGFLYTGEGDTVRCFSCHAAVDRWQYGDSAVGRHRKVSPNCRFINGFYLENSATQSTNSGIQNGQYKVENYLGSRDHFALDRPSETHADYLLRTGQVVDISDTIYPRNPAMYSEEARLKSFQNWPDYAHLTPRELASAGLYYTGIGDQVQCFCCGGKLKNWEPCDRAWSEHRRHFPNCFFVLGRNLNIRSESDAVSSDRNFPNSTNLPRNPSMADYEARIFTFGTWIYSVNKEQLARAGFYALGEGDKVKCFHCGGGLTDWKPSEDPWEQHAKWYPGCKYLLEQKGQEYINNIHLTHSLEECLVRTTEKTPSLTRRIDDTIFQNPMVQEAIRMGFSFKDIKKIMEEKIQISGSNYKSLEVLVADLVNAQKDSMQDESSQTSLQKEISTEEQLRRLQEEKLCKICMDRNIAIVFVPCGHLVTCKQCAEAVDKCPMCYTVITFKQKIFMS

Structure (SMILES) | z-score [1] | z-score [2] | z-score [3] | composite z-score [4] | z-score [5] | z-score [6] | z-score [7] | z-score [8] | z-score [9] | composite z-score [10]
CCCCC=C[C@@H](NC(=O)C(C)(C)C)c1ccccc1 | -1.12 | 2.43 (inactive) | -2.58 (inactive) | 0.507 (inactive) | 0.563 (inactive) | 2.07 (inactive) | -0.275 (inactive) | -0.0819 (inactive) | -3.59 | -0.0095
C#CCN(C(=O)OC(C)(C)C)[C@H](CO)c1ccccc1 | 0.739 | -7.87 (inactive) | -0.351 (inactive) | -0.2 (inactive) | -0.234 (inactive) | -0.184 (inactive) | 0.47 (inactive) | -0.652 (inactive) | -0.336 | -0.005
COC(=O)[C@@]1(Cc2ccc(OC)cc2)[C@@H]2[C@@H](CC(=O)[C@H]2CC(=O)C(=O)N(C)C)CN1C(=O)c1ccccc1 | -0.54 | 1.05 (inactive) | -2.89 (inactive) | -0.284 (inactive) | 1.02 (inactive) | 0.415 (inactive) | 0.243 (inactive) | 0.358 (inactive) | -4.19 | 0.489
COc1c(C)cc(-c2cc3c(c(CCc4ccccc4)n2)[Si](C(C)C)(C(C)C)O[C@H]3c2ccccc2)cc1C | -0.0275 | 0.597 (inactive) | 0.135 (inactive) | 0.0798 (inactive) | 0.608 (inactive) | 1.42 (inactive) | -0.754 (inactive) | -0.744 (inactive) | -3.7 | -0.195
CC(=O)NCCCC[C@@H]1NC(=O)[C@H]2C[C@@H](C(=O)NCCCCCN)[C@@H](c3ccc(O)cc3)N2C1=O | -0.508 | 1.26 (inactive) | -0.336 (inactive) | 0.538 (inactive) | -0.13 (inactive) | 1.08 (inactive) | -0.496 (inactive) | -0.696 (inactive) | -0.121 | -0.224
COCCCNC(=O)[C@@]1(CCC(=O)OC(C)(C)C)N=C(c2ccc(OCCCO)cc2)O[C@H]1c1ccccc1 | -0.464 | 1.12 (inactive) | 0.34 (inactive) | -1.1 (inactive) | -0.568 (inactive) | 0.795 (inactive) | 0.267 (inactive) | 1.22 (inactive) | 0.137 | -0.171
O=C1O[C@@H](c2ccccc2)[C@@H](c2ccccc2)N2[C@@H](c3ccccc3OCCO)[C@]3(C(=O)Nc4ccc(C#CC5(O)CCCCCC5)cc43)[C@@H](C(=O)N3CCCCCCC3)[C@H]12 | -0.225 | 0.866 (inactive) | -0.169 (inactive) | -1.03 (inactive) | 1.33 (inactive) | 0.312 (inactive) | -0.36 (inactive) | -1.17 (inactive) | -0.186 | 1.97
CCOC(=O)C1=CCC(c2ccncc2)N(S(=O)(=O)c2ccc(C)cc2)C1 (stereo not given) | -0.226 | -0.867 (inactive) | -1.14 (inactive) | -1.2 (inactive) | -0.433 (inactive) | -0.364 (inactive) | -0.0978 (inactive) | 0.737 (inactive) | -1.25 | -0.197
COC(=O)[C@@]1(Cc2ccccc2)[C@H]2c3cc(C(=O)N(C)C)n(Cc4ccc(Cl)c(C(F)(F)F)c4)c3C[C@H]2CN1C(=O)c1ccccc1 | -1.83 | 2.32 (inactive) | -2.53 (inactive) | 0.46 (inactive) | 1.43 (inactive) | 1.37 (inactive) | -1.4 (inactive) | -0.744 (inactive) | -2.95 | 0.331
C=C[C@@H](CO)NS(=O)(=O)c1ccc(Br)cc1 | 1.4 | -2.03 (inactive) | 1.16 (inactive) | -1.37 (inactive) | 0.193 (inactive) | -2.19 (inactive) | 1.43 (inactive) | 1.16 (inactive) | 0.867 | -0.215
CCCCCN1CC=CC23O[C@@H]4/C=C\CCCOC(=O)C4[C@H]2C(=O)N(CCCCCO)[C@@H]3C1=O (stereo not given in full) | 0.809 | -1.17 (inactive) | 1.33 (inactive) | -0.869 (inactive) | 0.0962 (inactive) | -1.08 (inactive) | 0.279 (inactive) | -0.0568 (inactive) | 1.33 | 0.165
CCOC(=O)C[C@H]1[C@H](OC(=O)c2ccc(-c3ccccc3)cc2)[C@@H](NC(=O)c2ccc(-c3ccccc3)cc2)c2cc(OCCCO)ccc2N1C(=O)c1ccccc1 | -0.697 | 1.36 (inactive) | -1.01 (inactive) | -0.0085 (inactive) | 0.0307 (inactive) | 0.795 (inactive) | -0.168 (inactive) | -0.331 (inactive) | -0.967 | 0.0766
